# Experimental data taken from PubChem BioAssay (NCI).
# About 83,000 compounds went through this panel and 20% of them were active in at least one assay; those are over-represented in the sample as a whole.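 Single-concentration screen, 48 h exposure, 96-well plates. Endpoint: percent growth. Below 10 = active.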 Values without a mark were called inactive. Calls of active or inactive are those of the source.
# Tested on: HS 578T breast
# Assay: NCI-60 one-dose screen, 48 h (100 = growth as untreated, 0 = no growth, -100 = all killed)
# Details: 10 µM unless noted
row,SMILES,growth
1,O=C1CSC(=O)N1Cc1cc2ccccc2nc1Cl,97.1%
2,CCCCSc1nnc(-c2ccc(-c3ccc(Cl)cc3)nc2C)o1,105%
3,COc1ccc(/C=N\NC(=O)c2ccc3nc(-c4ccc(Br)cc4)[nH]c3c2)cc1,14.8%
4,NS(=O)(=O)c1ccc(Nc2nc(N/N=C/c3ccc([N+](=O)[O-])cc3)nc(Nc3ccccc3)n2)cc1,53.5%
5,COc1cc(NC2=C(Cl)C(=O)c3nc(C)ccc3C2=O)cc(OC)c1,-32.8% (active)
6,Cc1ccc(/C=C/CC(=O)Nc2ccc(C(=O)Nc3ccc(F)cc3N)cc2)cn1,56.7%
7,COc1ccc(S(=O)(=O)n2cc(C=O)c3ccccc32)c(OC)c1,78.3%
8,C#C[C@]1(O)CC[C@H]2[C@@H]3CC=C4c5sc(Nc6cc(Cl)ccn6)nc5CC[C@]4(C)[C@H]3CC[C@@]21C,-3.53% (active)
9,N#C/C(=C\c1ccc2ccccc2c1)C(=O)Nc1sc2c(c1C#N)CCC2,104%
10,C/C=C/C=C1\C[C@H]2CO[C@H](O2)C1=O,107%
11,O=C(NNc1nc2cc(F)cc(F)c2n2cccc12)c1ncccn1,42.8%
12,C#CCOc1ccc(/C=N/Nc2nc(-c3cc(Cl)ccc3Cl)cs2)cc1,98.3%
13,COc1ccc(-c2nc(SCC(C)C)nc(N/N=C\c3cccc([N+](=O)[O-])c3)c2C#N)cc1,43%
14,CNC(=O)c1cc(Oc2ccc3nc(NC(=O)c4ccc(CN5CCN(C)CC5)c(C(F)(F)F)c4)sc3c2)ccn1,52.9%
15,C#C[C@]1(O)CC[C@H]2[C@@H]3CC=C4c5sc(Nc6ccc(OC)nc6)nc5CC[C@]4(C)[C@H]3CC[C@@]21C,3.53% (active)
16,O=C1Nc2ccc(Br)cc2/C1=N\c1nnc(-c2ccc(Cl)cc2)o1,83.1%
17,CC(C)c1nn(-c2ccccc2)c(N2CCCCC2)c1/C=N/NC(N)=S,103%
18,COc1cc(/C=C/C(=O)c2ccc(N3CCN(C)CC3)cc2)ccc1F,104%
19,CC1CCN(S(=O)(=O)c2ncsc2-c2ccccc2)CC1,40.3%
20,O=C1[C@@H]2Cc3c([nH]c4ccccc34)[C@H](c3c(Cl)cccc3Cl)N2C(=O)CN1C1CCN(Cc2ccccc2)CC1,28.5%
21,C#C[C@]1(O)CC[C@H]2[C@@H]3CC=C4c5sc(Nc6ccncc6)nc5CC[C@]4(C)[C@H]3CC[C@@]21C,-33.6% (active)
22,C#CCOc1ccc(/C=N/Nc2nc(-c3cc4cc(Br)cc(Br)c4oc3=O)cs2)cc1,91.3%
23,O=C1c2c(c3c4cccnc4[nH]c3c3ccc4ccccc4c23)C(=O)N1CCN1CCCCC1,105%
24,NS(=O)(=O)Oc1ccc2nc(Nc3ccc(F)c(F)c3)ccc2c1,104%
25,Cc1ccc(-c2csc(N/N=C/c3nc4ccccc4n3C3CC3)n2)cc1,88.5%
26,O=C1c2c(c3c4cc(Br)ccc4[nH]c3c3ccc4ccccc4c23)C(=O)N1CCN1CCCCC1,104%
27,Cc1cnc2nc(NN)[nH]n12,107%
28,O=C(NCCCCCCNC(=O)c1c2c(nc3ccccc13)-c1cccnc1SC2)c1c2c(nc3ccccc13)-c1cccnc1SC2,83.2%
29,COc1cc(/C=N/n2cnc3oc(-c4ccccc4)cc3c2=N)cc(CN2CCCC2)c1O,63.6%
30,C#C[C@]1(O)CC[C@H]2[C@@H]3CC=C4c5sc(Nc6cccc(Cl)n6)nc5CC[C@]4(C)[C@H]3CC[C@@]21C,-19.9% (active)
